High-throughput results as filed in PubChem.
TAG inh = inhibitors of triacylglycerol accumulation, primary screen, cell-based, uHTS, fluorescence, H9c2; H9c2 cells, Nile Red lipid (TAG) fluorescence; cells loaded with 200 µM oleic acid; inhibition, % at 12.5 µM; 230,000 compounds, 0.66% hits;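 active means pattern-corrected inhibition of lipid staining of at least 50% with the nuclear-stain viability signal not falling by more than 50%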;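 further: 0% = DMSO wells and 100% = triacsin C control wells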
CHT block = inhibitors of human choline transporter CHT; High affinity choline transporter 1 (Homo sapiens), Q9GZV3; CHT-expressing cells, membrane potential dye, choline response; hits give low values; B-score at 10 µM; 310,000 compounds, 0.86% hits;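 active means B-score over 3 SD under the library average, and starting fluorescence ratio not unusually high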;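 further: choline stimulus applied at its EC90 after an EC20 pre-addition; B-score computed on integrated fluorescence ratio after choline addition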
Target sequence (Q9GZV3 whole entry, looked up): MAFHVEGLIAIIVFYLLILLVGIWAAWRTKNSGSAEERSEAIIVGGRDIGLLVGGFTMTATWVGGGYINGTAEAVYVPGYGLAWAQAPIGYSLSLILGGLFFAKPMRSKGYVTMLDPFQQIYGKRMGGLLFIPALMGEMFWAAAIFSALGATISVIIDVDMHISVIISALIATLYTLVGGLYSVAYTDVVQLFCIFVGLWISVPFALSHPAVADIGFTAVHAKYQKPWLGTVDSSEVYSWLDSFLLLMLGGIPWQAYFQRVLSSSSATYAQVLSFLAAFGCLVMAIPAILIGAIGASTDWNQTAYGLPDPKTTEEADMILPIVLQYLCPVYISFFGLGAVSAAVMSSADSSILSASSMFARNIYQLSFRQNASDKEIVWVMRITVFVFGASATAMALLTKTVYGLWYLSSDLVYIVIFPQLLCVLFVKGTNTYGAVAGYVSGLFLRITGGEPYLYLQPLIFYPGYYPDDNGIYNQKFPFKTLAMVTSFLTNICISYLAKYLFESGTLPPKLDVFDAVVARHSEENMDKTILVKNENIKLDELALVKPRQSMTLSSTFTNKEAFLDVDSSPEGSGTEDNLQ
Kir21 block = inhibitors of mouse Kir2.1 inward-rectifier potassium channel | Inward rectifier potassium channel 2 (Mus musculus), P35561 | HEK293-Kir2.1, FluxOR thallium flux fluorescence; hits give low values | B-score at 10 µM | 310,000 compounds, 0.85% hits | AID 1672, 2009;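 active means fluorescence ratio B-score at or below minus 3 SD of library scores, with starting-brightness B-score within 2 SD, cut at about -4.2 in these data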;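 further: channel flux triggered by added potassium and thallium sulfate stimulus; B-score of peak minus minimum fluorescence over baseline after thallium stimulus; more negative B-score means stronger Kir2.1 block with less thallium influx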
CHT allo act = CHT positive allosteric modulators, primary screen, cell-based, membrane potential dye, choline EC20; High affinity choline transporter 1 (Homo sapiens), Q9GZV3; CHT-expressing cells; hits give high values; LV-AA mutant CHT in HEK293 cells; B-score at 10 µM; 310,000 compounds, 0.49% hits;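 active means initial fluorescence not abnormally high and integrated response B-score, plate-corrected, over 3 SD above library mean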
* hit, by the source's call; i = inactive; nt = no result given. A selection: hits, their analogues and other compounds. The true share with any hit is near 2%.

SMILES | TAG inh | CHT block | Kir21 block | CHT allo act
Cc1nn(Cc2ccc(C(=O)N3CCN(C(=O)c4ccco4)CC3)o2)c(C)c1[N+](=O)[O-] | 16 | i | 0.06 | i
CCN1CCN(CCNC(=O)c2ccc(/C=C3/Sc4ccccc4N(Cc4ccccc4C)C3=O)cc2)CC1 | 12 | nt | -5.6* | nt
Cc1cccn2c(=O)c3cc(C#N)c(=N)n(CCN4CCOCC4)c3nc12 | 11 | nt | 1.4 | nt
COc1ccccc1-c1nnc2n1N=C(c1ccc(O)c(O)c1)CS2 | nt | i | -0.32 | i
Cn1c(=O)[nH]c(=O)c2c1nc(Br)n2CCSc1ncccn1 | nt | i | -0.51 | i
Cc1cc(NC(=O)Nc2ccc(Cl)c(Cl)c2)n(-c2ccccc2)n1 | 8 | i | 0.3 | i
O=C(c1cc2ccccc2cc1O)N1CCN(c2ccc([N+](=O)[O-])cc2)CC1 | 7 | i | -1.5 | i
O=C(CN1CCN(Cc2ccccc2)CC1)Nc1cccc(Br)c1 | nt | i | -4.6* | i
COc1ccc(-c2csc(NC(=O)c3c(OC)cccc3OC)n2)cc1 | nt | i | 1.6 | i
COc1ccc(CCNC(=O)COC(=O)C23CC4CC(CC(Br)(C4)C2)C3)cc1 | -5 | i | -2 | i
Cc1nnc(OCc2nc3ccccc3n2C)c2ccccc12 | -12 | i | -4.7* | i
O=c1cc(-c2ccccc2Cl)oc2c([N+](=O)[O-])c(O)cc(O)c12 | 0 | -13* | -0.45 | i
CC(C)(C)NC(=O)NC(=O)CN1C(=O)NC(c2ccccc2)(c2ccccc2)C1=O | nt | i | -1.6 | i
Cc1n[nH]c(C)c1N1C(=O)c2cccc3cc(Br)cc(c23)C1=O | nt | i | -0.27 | i
C=CCn1c(CCCNC(=O)C(C)(C)C)nc2ccccc21 | -10 | i | 1.4 | i
COc1ccc(NC(=O)C2CCCN2C(=O)NCc2ccccc2)cc1 (stereo unspecified) | -17 | i | -1.4 | i
C/C=C/c1ccc(OCC(O)CNCCc2ccc(OC)cc2)c(OC)c1 (stereo unspecified) | nt | i | -6* | i
O=C1Cc2ccccc2Sc2c(OCCN3CCCCC3)cccc21 | nt | i | -7.7* | i
CCN(CC)S(=O)(=O)c1ccc(NC(=O)c2nc3nc(C)cc(C)n3n2)cc1 | nt | i | 0.42 | i
CC(C)(C)c1ccc(C2CC2C(=O)N/N=C\c2ccc[nH]2)cc1 (stereo unspecified) | 16 | i | -0.01 | i
COC(=O)c1ccccc1Nc1ccnc(Cl)n1 | 2 | i | 0.86 | i
COC(=O)c1ccc(N2CCN(C)CC2)c(NC(=O)c2ccc(Br)o2)c1 | 0 | -5.3* | 0.99 | i
CCCC(=O)N1CCc2cc(OC)c(OC)cc2C1COc1ccccc1OC (stereo unspecified) | nt | i | -0.21 | i
CCN(C(=O)C(C)N1C(=O)/C(=C/c2cccs2)SC1=S)C1CCS(=O)(=O)C1 (stereo unspecified) | nt | i | 0.92 | i
O=C(/C=C/c1cccc(F)c1)NC1CCN(Cc2ccccc2)CC1 | nt | i | -4.7* | i
SMILES | TAG inh | CHT block | Kir21 block | CHT allo act
COc1cc(CNCc2cccc3ccccc23)cc(OC)c1 | nt | i | -4.7* | i
CC(C)(C)c1ccc(Cn2c(=N)n(CC(O)c3ccco3)c3ccccc32)cc1 (stereo unspecified) | 107* | -6.6* | -6.2* | i
N#C/C(=C\c1cccc(O)c1)C(=O)N1CCCCC1 | 0 | i | 1.7 | i
OC1(c2ccc(F)cc2)CCN(Cc2ccccc2)C1 (stereo unspecified) | nt | i | -4.5* | i
O=C1CC(=O)N(CCNc2ncc(C(F)(F)F)cc2Cl)C(=O)N1 | 1 | i | 0 | i
c1ccc(-c2oc3ncnc(NCCCn4ccnc4)c3c2-c2ccccc2)cc1 | nt | i | -2.4 | i
O=C(Oc1cccc2c(O)cccc12)c1ccccc1 | -21 | i | -5.4* | i
CC1CCN(CC(=O)c2cccs2)CC1 | 4 | i | -0.85 | i
CCNC(=O)NC(=O)C(C)OC(=O)C(C)(C)Oc1ccc(Cl)cc1 (stereo unspecified) | 3 | i | -5.3* | i
O=C(O)C[C@@H](CNC(=O)COc1ccc2ccc(=O)oc2c1)c1ccc(Cl)cc1 | nt | i | 1.8 | i
Cc1nc2nc(C)n(CCN3CCOCC3)c(=O)c2c(-c2cccc([N+](=O)[O-])c2)c1C(=O)CCCCCCCCCCN1CCC(c2ccccc2)(c2ccccc2)CC1 | 127* | nt | nt | nt
Cc1nnc(Oc2ccccc2F)c2ccccc12 | 1 | i | -0.05 | i
CN(C)CCNC(=O)c1ccc(COc2ccc(Cl)cc2Cl)cc1 | 29 | i | -4.8* | i
O=C(NCc1ccccn1)c1cc(S(=O)(=O)N2CCCCC2)ccc1Cl | -24 | nt | nt | nt
O=C(c1ccccc1)c1coc2ccc(O)c(CN3CCOCC3)c12 | 5 | i | -6.3* | i
CC(c1ccco1)N(C(=O)CSc1ccc(Br)cc1)c1ccccn1 (stereo unspecified) | -8 | i | -6.4* | i
CC(C)C[C@H](N)c1nnc(S(=O)(=O)Cc2cccc(F)c2)o1 | nt | i | -7.9* | i
O=C1CSC(c2ccc(Cl)cc2)N1C1CCCCC1 (stereo unspecified) | -12 | i | -6.1* | i
CCOC(=O)c1ccc(NC(=O)COc2ccccc2CNC2CCCC2)cc1 | 32 | i | -1.3 | i
CCOc1ccccc1OCCN1CCCC1 | nt | i | -1.3 | i
Cc1cccc(N(Cc2ccccc2)C(=O)CCl)c1 | 68* | nt | -2.7 | nt
CCC(C(=O)OCC(=O)Nc1c(Cl)cccc1Cl)c1ccccc1 (stereo unspecified) | nt | i | -6.9* | i
Cc1ccc(CN(C)C2CCN(C)CC2)cc1 | nt | i | -1.4 | i
FC(F)Oc1ccc(-n2cc(-c3ccc(Cl)cc3)[n+]3c2CCCCC3)cc1 | -24 | i | 0.09 | i
Cc1cccc(COCC(CC(C)C)N2CCN(C(=O)c3ccc(C(F)(F)F)cc3)CCC2=O)c1 (stereo unspecified) | -1 | i | -0.77 | i
SMILES | TAG inh | CHT block | Kir21 block | CHT allo act
O=C(c1ccc(Cl)c(Cl)c1)N(Cc1ccco1)c1ccc(O)cc1 | nt | i | -4.3* | i
O=C1CSC(c2cccnc2)N1C1CCCCC1 (stereo unspecified) | -6 | i | -2 | i
CC(C#N)(Nc1ccc(Cl)cc1)c1cccnc1 (stereo unspecified) | nt | i | -0.65 | i
COc1cnc(-c2ccccc2)nc1Oc1ccc(Cl)cc1C | 18 | i | 0.15 | i
Cc1cc(/C=N/NC(=O)c2ccccc2F)c(C)n1-c1ccccc1 | 8 | -6.3* | 1.7 | i
CCC(C)(C)NC(=O)CN(C(=O)CCC(=O)Nc1nccs1)c1cccc(C)c1C | 5 | i | -1 | i
CCOC(=O)NC(=O)COC(=O)c1cccc2ccccc12 | 2 | i | 0.92 | i
COc1cccc(-n2ccnc2SCC(=O)Nc2ccccc2)c1 | -25 | i | -4.9* | i
CN(C)C(=O)c1cnc(-c2ccccc2)nc1-c1ccccc1 | nt | i | 0.02 | i
